Screening data from PubChem.
EBNA-1 inhibitor: blocks EBNA-1 binding to DNA; AID 1950; inhibition, % at 14.8 µM; 0.34% of 300,000 active; EBNA-1 DNA binding, fluorescence polarization; in the data active = inhibition above about 28%
ZTA counter: counter-screen for EBNA-1 inhibitors: inhibitors of Epstein-Barr virus ZTA. P03206. inhibition, % at 11 µM. ZTA-DNA binding, fluorescence polarization. 0.15% of 320,000 active; in the data active = inhibition above about 33%
Target sequence (P03206 whole entry, looked up): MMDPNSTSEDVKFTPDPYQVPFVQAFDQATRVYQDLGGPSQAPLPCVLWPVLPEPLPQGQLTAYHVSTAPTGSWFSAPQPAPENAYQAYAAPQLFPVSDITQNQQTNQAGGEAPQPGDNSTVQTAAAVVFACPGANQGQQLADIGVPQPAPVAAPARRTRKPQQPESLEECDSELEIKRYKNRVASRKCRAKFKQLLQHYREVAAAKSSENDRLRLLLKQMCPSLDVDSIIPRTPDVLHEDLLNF
PAFAH2 FP inh: inhibitors of human PAFAH2 | recombinant PAFAH2, FP-rhodamine activity probe, fluorescence polarization | AID 492956 | inhibition, % at 3.39 µM | 0.99% of 340,000 active;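 active = inhibition above the mean over all tested compounds plus 3 SD, cut at about 30% in these data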;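 note: inhibitors block probe labeling of enzyme so polarization drops; 0% = enzyme with DMSO and 100% = wells lacking PAFAH2 protein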
PAFAH1B2 FP inh: PAFAH1B2 (human) inhibition | recombinant PAFAH1B2, FP-rhodamine activity probe, fluorescence polarization | P68402 | AID 492953 | 1.2% of 340,000 active | inhibition, % at 3.39 µM;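 active = inhibition above the mean of all tested compounds plus 3 SD, cut at about 24% in these data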;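 note: 0% = enzyme with DMSO and 100% = wells lacking PAFAH1B2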
Target sequence (P68402 whole entry, looked up): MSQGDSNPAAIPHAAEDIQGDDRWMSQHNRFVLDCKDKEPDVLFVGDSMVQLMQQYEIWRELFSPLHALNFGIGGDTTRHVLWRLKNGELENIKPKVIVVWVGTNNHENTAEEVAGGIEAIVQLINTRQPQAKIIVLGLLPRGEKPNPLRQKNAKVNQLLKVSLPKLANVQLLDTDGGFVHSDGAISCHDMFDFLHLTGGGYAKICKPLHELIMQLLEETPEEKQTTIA
rCAG binder: binds r(CAG) RNA repeats | r(CAG) RNA repeat, TO-PRO-1 dye displacement fluorescence | 1.3% of 370,000 active | inhibition, % at 3 µM;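 active = inhibition above the plate cutoff, the mean of all test compounds on that plate plus 3 SD, cut at about 35% in these data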;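 note: 0% = DMSO alone and 100% = 100 µM mitoxantrone as full dye displacement; higher means more dye released from RNA so lower well fluorescence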
PAFAH1B3 FP inh: blocks human PAF acetylhydrolase 1B catalytic subunit 3. 0.28% of 340,000 active. inhibition, % at 3.39 µM. recombinant PAFAH1B3, FP-rhodamine probe, fluorescence polarization. AID 492972;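 active = inhibition above the screen-wide average of all tested compounds plus 3 SD, cut at about 25% in these data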;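 note: 0% = enzyme with DMSO only and 100% = wells lacking PAFAH1B3 protein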
EBNA-1 confirm: EBNA-1 (EBV) inhibition, confirmation | Recombinant EBNA-1 DBD, Cy5-DNA fluorescence polarization | inhibition, % at 14.8 µM | 35% of 830 active | shares compounds with EBNA-1 inhibitor;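 active = mean inhibition across replicates above a set limit taken from the earlier primary screen, cut at about 28% in these data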;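 note: plate controls were EBNA-1 protein with DMSO for no effect and wells lacking EBNA-1 for full effect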
ZTA counter trip: counter-screen for EBNA-1 inhibitors: Epstein-Barr virus ZTA inhibitors, triplicate; shares compounds with EBNA-1 inhibitor; Zta-ZRE DNA binding, Cy5 fluorescence polarization; inhibition, % at 11.1 µM; 830 tested, under 10 active; AID 2328;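 active = mean inhibition over triplicates above a set limit taken from the primary EBNA-1 screen, cut at about 37% in these data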;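 note: purified full length Zta protein with Cy5 labeled ZRE DNA probe; 0% = Zta with DMSO and 100% = wells lacking Zta protein; inhibitors lower polarization by freeing the labeled DNA probe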
Active calls of the source: *; x = not tested or not shown. Most compounds without a hit are left out; they make up all but 2.9% or so of the library.

SMILES | EBNA-1 inhibitor | ZTA counter | PAFAH2 FP inh | PAFAH1B2 FP inh | rCAG binder | PAFAH1B3 FP inh | EBNA-1 confirm | ZTA counter trip
COc1ccc(-c2nnn(CC(=O)N(CC(=O)NCCC(C)C)Cc3cccs3)n2)cc1OC | 30* | -1 | 5 | 3 | 1 | 1 | 5 | 9
COc1ccc(NC(=O)COC(=O)c2ccc3c(c2)OCCO3)cc1 | x | x | x | x | 1 | x | x | x
COc1cc(C(=O)NNC(=S)NC(=O)/C=C/c2ccccc2)cc(OC)c1OC | 77* | -4 | -1 | 5 | 15 | 14 | 35* | 4
N#Cc1cccc(NC(=O)OC2CCC23CCC(c2ccccc2)CC3)c1 (stereo unspecified) | x | x | x | x | 3 | x | x | x
C/C(=N\NC(=O)c1cc(-c2ccccc2)nc2ccccc12)c1ccc(Cl)cc1 | x | x | x | x | 6 | x | x | x
COc1ccccc1CNC(=O)c1ccc2nc3[nH]c4ccccc4c3nc2c1 | 65* | 8 | -39 | -17 | 15 | -30 | 67* | -10
COC(=O)c1cc2c(c3c4cc(C#N)ccc4n(S(=O)(=O)c4ccc(C)cc4)c13)C(=O)N(C)C2 | x | x | x | x | 18 | x | x | x
O=C1NC(=S)SC1=Cc1ccccc1Cl | x | x | -6 | 10 | 17 | 1 | x | x
O=C(Nc1ccc2oc(-c3ccc4ccccc4c3)nc2c1)c1ccc2c(c1)OCCO2 | 31* | 12 | -23 | -13 | 2 | -25 | 25 | 9
COC(=O)c1ccc2nc(NC(=O)CCS(=O)(=O)c3ccccc3)sc2c1 | 44* | 17 | -9 | -3 | -3 | 7 | 52* | 5
COc1ccc2cc(/C=N/NC(=O)c3ccc(CN(c4ccc(C)c(C)c4)S(C)(=O)=O)cc3)c(Cl)nc2c1 | 53* | -3 | -25 | -11 | 9 | -18 | 24 | 14
COc1ccc(C(=O)CSc2nnc(-c3ccccc3)n2-c2ccc(Cl)cc2)cc1 | x | x | x | x | 8 | x | x | x
CCc1ccc(/C=C2/C(=O)N(c3ccccc3)C(=S)N2CC(=O)OC)s1 | 41* | 8 | -2 | 3 | 4 | 8 | 21 | 1
O=C(COC(=O)c1ccc[nH]c1=O)NCCC1=CCCCC1 | x | x | 1 | 8 | 3 | 7 | x | x
CCOC(=O)Cn1cc(CN2C(C(=O)OC)CN(Cc3ccc(OC)cc3)CCS2(=O)=O)nn1 (stereo unspecified) | x | x | x | x | 0 | x | x | x
Cc1ccc(C(=O)CSc2nnc(CNc3ccc(C)cc3C)o2)cc1 | 31* | -10 | 2 | 6 | 9 | 0 | 1 | -7
Cc1cccc(C)c1NC(=O)C1(C)CN(S(C)(=O)=O)CC(=O)N1CCc1ccc(O)cc1 (stereo unspecified) | x | x | x | x | 3 | x | x | x
Cc1ccc(S(=O)(=O)c2c(C)cc(C)nc2Cl)c(C)c1 | 9 | 13 | -2 | 1 | -5 | 6 | x | x
O=C(NC(=S)N(CCO)Cc1ccccc1)c1cc(Br)ccc1Cl | -4 | -6 | 4 | -2 | 2 | 8 | x | x
Cc1ccc(NC(=O)OC[C@@H]2CSCCS(=O)(=O)N2)cc1 | x | x | x | x | 0 | x | x | x
N#Cc1ccsc1NC(=O)COC(=O)c1cc2ccccc2cc1O | 48* | 8 | 6 | -1 | 17 | -11 | 14 | 5
COc1ccc(OC)c(-c2oc3ccccc3c(=O)c2O)c1 | -8 | 0 | -1 | 1 | 0 | 6 | x | x
COC(=O)[C@]12C[C@H](CC(=O)N3CCSCC3)C(=O)N(Cc3cccc4ccccc34)C1=C[C@H](C(C)C)O[C@@H]2C1CC1 | x | x | x | x | 5 | x | x | x
CC(=O)NC(=S)Nc1ccc(NC(=S)NC(=O)/C=C/c2ccco2)cc1 | 43* | 1 | -21 | -7 | 20 | -10 | 32* | 15
CCOC(=O)C(=O)N1CCC(C(=O)NC2CCCc3ccccc32)CC1 (stereo unspecified) | x | x | x | x | -1 | x | x | x
